# Hits are enriched below; roughly 10% of the tested compounds scored in any of these assays.
# HP1b binding inh: HP1-beta chromodomain-methylated histone interaction inhibition. P83916. AlphaScreen HP1-beta / biotin-H3K9me3 peptide binding. Potency, µM (highest dose often 114 µM), inactives show at the highest dose activity change, negative = inhibition, actives largely listed as inhibitors. actives 0.56% (n = 390,000); note: nearly all actives have a fitted effect of over 70% in size
# Target sequence (P83916 whole entry, looked up): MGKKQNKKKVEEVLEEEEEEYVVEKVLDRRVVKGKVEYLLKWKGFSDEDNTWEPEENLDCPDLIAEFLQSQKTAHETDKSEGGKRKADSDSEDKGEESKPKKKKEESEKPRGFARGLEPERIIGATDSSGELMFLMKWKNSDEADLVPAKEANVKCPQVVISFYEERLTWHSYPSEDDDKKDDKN
#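 Compound inhibition of the preformed complex between 50 nM HP1-beta and 50 nM biotinylated H3K9me3 peptide was read by AlphaScreen. Buffer was PBS pH 7.4 with 0.01% Tween-20. Incubations ran 30 min at room temperature, with 10 ug/mL donor/acceptor beads.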
# L3MBTL1 inh: blocks human L3MBTL1. AID 485360. actives 0.66% (n = 230,000). Potency, µM (series often up to 57.1 µM), for the others: at the top dose activity, negative = inhibition, usual class: inhibitors. AlphaScreen L3MBTL1–H3K9me1 peptide binding. Q9Y468; note: % is set by controls: 0 for no effect and ±100 for the full control effect; nearly all actives have a fitted effect of over 60% in size
#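 First, the protein-peptide complex forms for 30 min at room temperature (L3MBTL1 50 nM, biotinylated H3K9me1 peptide 75 nM). Next, compounds are pin-transferred and incubated 30 min. Finally, AlphaScreen beads are added and read after 30 min.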
# JMJD2A Tudor: inhibitors of human JMJD2A Tudor domain; O75164; AlphaScreen JMJD2A-Tudor / H3K4me3 peptide binding; Potency, µM (titrated, usually from 114 µM), for the others: top-dose activity change, negative = inhibition, actives largely listed as inhibitors; actives 4.4% (n = 390,000); AID 504339; note: % is set by controls: 0 for no effect and ±100 for the full control effect; nearly all actives have a fitted effect of over 50% in size
# GLS inhibitor: inhibitors of human glutaminase (GLS); GLS enzymatic activity, qHTS titration; Potency, µM (titrated, usually from 45.5 µM), inactives show at the highest dose activity change, negative = inhibition, hits mostly inhibitors; actives 0.21% (n = 410,000); AID 624170; note: % is set by controls: 0 for no effect and ±100 for the full control effect
#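 hKGA in 45 mM KH2PO4 (pH 8.2), 0.02% Tween-20 with compound, then 1mM L-Glutamine (stock as added) plus glutamate oxidase/HRP/Amplex red coupling mix. Fluorescence read initially and after 30 min at RT; signal change reflects glutamate formation.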
# G9a block: G9a (human) methyltransferase inhibition; Q96KQ7; G9a H3K9 monomethylation, AlphaScreen, 2 h; Potency, µM (doses to about 102 µM), for inactives: at the highest dose activity, negative = inhibition, most hits filed as inhibitors; actives 8.8% (n = 350,000); AID 504332; note: % is set by controls: 0 for no effect and ±100 for the full control effect; nearly all actives have a fitted effect of over 75% in size
# Target sequence (Q96KQ7 913-1193 limits assumed): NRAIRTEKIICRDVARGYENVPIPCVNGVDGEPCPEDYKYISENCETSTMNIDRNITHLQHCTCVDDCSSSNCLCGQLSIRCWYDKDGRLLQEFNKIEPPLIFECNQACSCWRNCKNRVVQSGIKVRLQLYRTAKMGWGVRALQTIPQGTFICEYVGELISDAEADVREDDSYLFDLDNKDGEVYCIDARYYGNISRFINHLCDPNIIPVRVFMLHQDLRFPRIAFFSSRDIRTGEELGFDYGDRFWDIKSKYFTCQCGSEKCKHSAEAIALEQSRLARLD
#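 Enzyme 20 nM + cpd, 15 min RT; add b-H3K9 pep 500 nM / SAM 20 uM; 2 h RT; anti-H3K9me1 Ab 0.5 ug/mL + SA donor / anti-rabbit acceptor beads 20 ug/mL each, 10 min; AlphaScreen read.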
# BAZ2B block: BAZ2B (human) inhibition; Q9UIF8; actives 4.4% (n = 360,000); Potency, µM (highest dose often 114 µM), without a hit: at the highest dose activity change, negative = inhibition, usual class: inhibitors; AlphaScreen BAZ2B-H3K14Ac peptide displacement; AID 504333; note: % is set by controls: 0 for no effect and ±100 for the full control effect; nearly all actives have a fitted effect of over 60% in size
#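 Compounds, titrated to a top concentration of 110 uM, were incubated 30 min at room temperature with preformed BAZ2B/acetyl-K14 H3 peptide complex (50 nM each). Proximity signal was measured by AlphaScreen after 20 min with beads.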
# The depositor's hits bear a star; ? = inconclusive; nt = no result given; [ ] = another dose, or the depositor's remark. Calls come from the whole dose curve; as a rule, active = well fitted curve in the direction sought with a large enough effect; inconclusive = small, poorly fitted or top-dose-only effect, or another doubt; inactive = no such curve, though single readings can be large; an effect the other way counts as inactive or inconclusive. Potency is the fitted concentration of half-maximal effect.
SMILES,HP1b binding inh,L3MBTL1 inh,JMJD2A Tudor,GLS inhibitor,G9a block,BAZ2B block
Cc1ccc(Nc2nc(-c3c(C)nc4ncccn34)cs2)cc1,-37%,-13%,?,12%,40µM*,?
O=C(CCN1C(=O)/C(=C/c2cccs2)SC1=S)Nc1cccc(O)c1,-38%,nt,?,20%,26%,-18%
CCOc1ccc(NC(=O)NCCCN2CCN(c3ccc(OC)cc3)CC2)cc1,-4%,nt,?,49%,?,-37%
CC(=O)c1ccc(N=Nc2c(C)[nH]n(-c3ccccc3)c2=O)cc1,?,-23%,?,14%,3.5µM*,32µM*
O=C(N/N=C/c1ccc(F)cc1)c1cc(-c2ccco2)nc2ccccc12,22µM*,3.5µM*,?,10µM*,?,2.8µM*
Cc1ccccc1OCc1nnc(SCC(=O)O)n1-c1ccccc1,24%,9%[2.29 µM],-11%,2%,9%[0.501 µM],-27%
CCN(CC)S(=O)(=O)c1ccc(N2CCCC2)c(NC(=O)c2ccc(N3CCCC3=O)cc2)c1,9%,3%,-20%,18%,35µM*,-4%
CNCCCC1c2ccccc2C=Cc2ccccc21,10%,-27%,-14%,5%,22%[59 µM],-3%
COc1cc(C(CCN2CCCC(C)C2)c2c(OC)cc(OC)c3c2OC(=O)CC3c2ccc(N(C)C)cc2)cc(OC)c1OC (configuration not stated),?,nt,16µM*,4%,?,14µM*
Cc1ccccc1SCC(=O)Nc1ccc(N2CCOCC2)cc1,-4%,nt,-32%,-25%,-6%[59 µM],-37%
O=c1c(Cl)c(N2CCOCC2)cnn1-c1ncc(C(F)(F)F)cc1Cl,30%,-4%,-11%,-4%,-23%,-16%
Cc1ccc(OCC(=O)NNC(=S)NC(=O)C(C)(C)C)c(Br)c1,-5%,9%,?,11%,25µM*,-3%
O=C(CCn1c(=O)c2cccn2c2cccnc21)NCc1ccc(Cl)cc1,50%,nt,2%,-1%,9%[59 µM],-15%
COc1ccccc1Nc1ncc2c(n1)CCN(CC(C)C)C2,11%,nt,-14%,16%,7%[59 µM],-14%
CCOc1ccc2ncc(C(=O)c3ccc(OC)cc3)c(N3CCN(CC)CC3)c2c1,12%,-24%,-33%,5%,45µM*,?
Cc1ccc2oc(=O)c3cc(C(=O)NCCN4CCN(C)CC4)sc3c2c1,42%,35µM*,-11%,-1%,19%[59 µM],12%
Cc1ccc(CN2CCC(CNC(=O)Nc3c(C)cccc3C)C2)cc1 (configuration not stated),26%,nt,-11%,2%,-43%[59 µM],-6%
CN1CCN(c2nc3cc(C(F)(F)F)ccc3n3cccc23)CC1,-4%,nt,?,14%,24µM*,nt
CC1(C)CC(=O)C2=C(C1)OC(N)=C(C#N)C2C#Cc1ccccc1 (configuration not stated),42%,-6%,-25%,22%,14µM*,?
CN1CCc2cccc3c2[C@H]1Cc1ccc(O)c(O)c1-3,14µM*,?,8.9µM*,?,1.4µM*,?
CC(C)(C)OC(=O)Cc1nnc(-c2nc3ccccc3[nH]2)o1,nt,nt,-14%,nt,nt,nt
Cc1nc2ccc(S(=O)(=O)CCC(=O)Nc3ccc(F)cc3C)cc2s1,-11%,nt,71µM*,2%,4.5µM*,-3%
Cc1ccc(C)c(SCC(=O)OCC(=O)Nc2ncc(C(F)(F)F)cc2Cl)c1,42%,-19%,-15%,0%,?,-7%
COC(=O)CCCC1=CC2=CC(=O)C(C)(OC(=O)c3cccs3)C(=O)C2=CN1C1CCCC1 (configuration not stated),28%,nt,-20%,-3%,-20%[59 µM],-37%
Clc1ccc(C2=NCCN2)cc1,32%,-8%,-9%,2%,5%[59 µM],?
SMILES,HP1b binding inh,L3MBTL1 inh,JMJD2A Tudor,GLS inhibitor,G9a block,BAZ2B block
CC(=O)Nc1cccc(C(=O)OCC(=O)Nc2c(C)nn(-c3ccccc3)c2C)c1,16%,7%,-17%,-1%,40µM*,12%
CSC1=C(C#N)C(c2ccc(C(C)C)cc2)CC(=O)N1 (configuration not stated),21%,nt,-17%,2%,?,-1%
CCOC(=O)N1CCC(NC2CCCCCCC2)CC1,26%,54%,7%,-1%,-43%[59 µM],29%
CN1CCN(c2nnc(-c3ccc(F)cc3)c3ccccc23)CC1,-19%,nt,?,3%,40µM*,-28%
COc1ccc(C(C#N)=C2C=CC(=NO)C=C2)cc1,40µM*,nt,16µM*,?,2.2µM*,14µM*
O=C(C1=NN[C@@H]2C(=O)N(c3cccc(C(F)(F)F)c3)C(=O)[C@H]12)c1cnccn1,46%,-2%,?,-6%,40µM*,-34%
CCOC(=O)c1c(NC(=O)CSc2nnc(-c3ccccc3)n2CC)sc(C(C)=O)c1C,8%,-6%,-25%,1%,-10%[59 µM],nt
CCOc1ccccc1N(CC(=O)N1CCc2ccccc2C1)S(=O)(=O)c1ccccc1,19%,nt,-27%,-5%,-11%[59 µM],-18%
COc1cc(Br)cc(CNc2ccc(F)c([N+](=O)[O-])c2)c1O,-3%,-4%,?,1%,45µM*,?
COCCCNC(=O)C[C@H]1C[C@H](C(=O)N2CCCCC2)[C@@]2(CCc3ccccc3)c3[nH]c4cc(-c5ccco5)ccc4c3CCN2C1=O,?,-14%,45µM*,-1%,nt,nt
O=C(O)c1cc(-c2ccc(-c3c(-c4ccc5c(c4)OCO5)noc3-c3ccsc3)cc2)nc2ccccc12,-2%,-17%,89µM*,4%,56µM*,?
CCOC(=O)c1c(NC(=O)CSc2nnc(CNc3ccc(OC)cc3)n2C)sc(C)c1C,20µM*,nt,50µM*,-4%,?,45µM*
COc1ccc(Cn2c(CCC(=O)Nc3cc(C)cc(C)c3)nc3cccnc32)cc1,-2%,nt,-28%,18%,4%[59 µM],-11%
Cc1c(C(=O)N2CCCCCC2)c(S(=O)(=O)N(Cc2ccccc2)C(C)(C)C)c(C)n1C,25%,nt,-29%,0%,10%[59 µM],?
COc1cccc(CNC(=O)CSc2ncc(S(=O)(=O)c3ccc(C)c(Cl)c3)c(=O)[nH]2)c1,28%[57 µM],nt,-2%,4%,-15%[59 µM],1%
COc1ccc(Br)cc1-c1nc(C)c(C(C)=O)n1O,18%,23%[11.4 µM],-18%,10%,10µM*,-30%
O=S(=O)(c1ccc(Br)cc1)c1nc(-c2cccs2)oc1SCc1ccc(F)cc1,28%,nt,-9%,2%,-28%[59 µM],0%
Cn1c(O)c(C2=c3ccccc3=NC2=O)[nH]c1=S,13%,-13%,-25%,17%,-22%[59 µM],?

# Assay outcomes deposited in PubChem BioAssay by National Center for Advancing Translational Sciences (NCATS).
